An excerpt weighted towards active compounds, which were near 4.1% of everything screened.
Cav32 inh: blocks human Cav3.2 T-type calcium channel. Cav3.2-expressing cells, Fluo-4 calcium fluorescence FDSS; stronger effect = lower value. AID 449739. actives 4% (n = 100,000). B-score at 10 µM. O95180;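 active = single-dose well whose peak fluorescence ratio is a statistical outlier from its plate by either plate-standardised score or position-corrected B-score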
PTK2B oligo ant: Pyk2 (human) oligomerization antagonism; Q14289; Q293 cells, Pyk2 FERM NanoBiT luminescence; stronger effect = lower value; z-score (the deposit names both 25 µM and 10 µM); actives 0.83% (n = 99,000); AID 1347419;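 active = Z-score of -3 or lower, scaled per plate to the spread of control and sample wells; inactive = z-score above -3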;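 also: negative z-score means lost luminescence so less FERM oligomerization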
Target sequence (Q14289 whole entry, looked up): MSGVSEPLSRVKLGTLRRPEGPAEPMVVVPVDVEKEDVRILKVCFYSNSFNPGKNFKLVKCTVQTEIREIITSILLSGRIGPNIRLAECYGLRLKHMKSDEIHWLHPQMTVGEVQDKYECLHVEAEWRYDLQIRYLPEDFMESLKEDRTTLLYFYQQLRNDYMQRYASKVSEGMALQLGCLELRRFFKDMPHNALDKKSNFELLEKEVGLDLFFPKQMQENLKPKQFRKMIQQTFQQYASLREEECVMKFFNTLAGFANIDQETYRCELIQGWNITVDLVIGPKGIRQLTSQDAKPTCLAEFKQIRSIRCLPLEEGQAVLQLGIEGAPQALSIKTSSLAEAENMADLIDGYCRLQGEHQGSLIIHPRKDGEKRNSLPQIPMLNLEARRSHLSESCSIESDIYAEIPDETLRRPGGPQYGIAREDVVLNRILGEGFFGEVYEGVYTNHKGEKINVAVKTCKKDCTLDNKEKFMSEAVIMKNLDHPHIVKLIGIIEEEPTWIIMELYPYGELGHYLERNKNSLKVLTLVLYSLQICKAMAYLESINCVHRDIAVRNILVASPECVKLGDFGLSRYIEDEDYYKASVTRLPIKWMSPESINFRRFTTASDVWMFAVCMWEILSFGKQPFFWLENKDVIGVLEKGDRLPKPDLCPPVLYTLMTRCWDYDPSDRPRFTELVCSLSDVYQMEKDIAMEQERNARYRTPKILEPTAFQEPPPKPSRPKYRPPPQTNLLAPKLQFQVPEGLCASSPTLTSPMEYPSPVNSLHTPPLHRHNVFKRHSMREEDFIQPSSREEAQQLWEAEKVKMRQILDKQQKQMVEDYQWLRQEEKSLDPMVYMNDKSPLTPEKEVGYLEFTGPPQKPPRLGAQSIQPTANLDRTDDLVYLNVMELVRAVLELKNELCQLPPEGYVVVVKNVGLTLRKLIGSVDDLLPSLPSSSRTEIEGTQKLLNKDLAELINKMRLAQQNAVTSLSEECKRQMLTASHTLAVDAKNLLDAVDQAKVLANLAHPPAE
Mac1 fbg enh: CD11b/CD18-fibrinogen binding enhancement | P05107+P11215 | AID 1499 | activation, % at 10 µM | K562 CD11b/CD18 adhesion to fibrinogen, ATPlite luminescence | actives 0.07% (n = 93,000);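 active = 10 µM primary screen giving 50% or more activity, confirmed by 40% or more on retest at that dose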
MRP-1 activ: activates MRP-1; H69AR cells + doxorubicin, viability rescue, CellTiter-Glo; viability increase, % at 10 µM; actives 0.61% (n = 140,000);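 active = viability gain under doxorubicin at or above a set limit, the compound median plus 3 SD, cut at about 4.7% in these data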;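 also: MRP-1 overexpressing cells given doxorubicin 25 µM after compound pretreatment; 18-22 h compound pretreatment then 72 h with doxorubicin before readout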
MRP reversal: reverses drug resistance mediated by MRP. differential viability (reversal), % at 10 µM. H69AR cells + 2 uM doxorubicin, CellTiter-Glo, 72 h. AID 602. actives 0.04% (n = 85,000);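 active = viability drop by adding the cancer drug above about 55%, with treated viability meeting a 40% cutoff, limit read from the data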;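 also: larger differential means the compound sensitizes cells more to doxorubicin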
Mac1 fbg inh: inhibitors of human CD11b/CD18 binding to fibrinogen. P05107+P11215. K562 CD11b/CD18 adhesion to fibrinogen, ATPlite luminescence; Mn2+ added to activate the integrin. inhibition, % at 10 µM. actives 0.54% (n = 93,000). AID 1497;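 active = primary inhibition of 50% or more at 10 µM, then 40% or more on retest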
Hits are given with their value; . = inactive; / = not tested or not shown.

SMILES	Cav32 inh	PTK2B oligo ant	Mac1 fbg enh	MRP-1 activ	MRP reversal	Mac1 fbg inh
COc1ccc(-c2cc(C3CCN(c4ccc(C(C)=O)cc4[N+](=O)[O-])CC3)[nH]n2)cc1	.	-3.2	/	.	/	/
CCCc1nc2ccccc2c(C(=O)OCC(=O)Nc2cccc(S(=O)(=O)N3CCOCC3)c2)c1CC	.	-4.6	/	.	.	/
Clc1ccc(-c2noc(CSc3nnc(Cc4cccs4)n3-c3ccccc3)n2)cc1	-5.7	/	.	.	.	69
O=[N+]([O-])c1ccc(N2CCCCCC2)c([N+](=O)[O-])c1	-4.75	.	.	.	/	.
O=S(=O)(N/N=C1\CC(c2ccccc2)Oc2ccccc21)c1ccccc1 (stereo unspecified)	-7.66	.	/	.	.	/
CCOC(=O)c1cn(-c2ccc(F)c(F)c2F)c2c(F)c(F)c(F)cc2c1=O	.	.	.	.	/	.
O=c1c2c([nH]c3ccc(Br)cc13)CCCC2	.	.	.	/	.	.
Cc1ccc(COc2cccc3c2CCN(Cc2ccc(F)cc2)C3=O)cc1	/	/	.	5.0	/	.
Cc1nc(SCC(=O)Nc2ccc3c(c2)OCO3)c(C#N)c2c1CCCC2	.	-3.23	.	.	.	.
O=C(CSc1nnc(Cc2cccs2)n1-c1ccccc1)NCc1ccc2c(c1)OCO2	-4.7	.	.	.	.	.
O=C(CSc1nnc(-c2ccccc2)n1Cc1ccco1)NCc1ccc2c(c1)OCO2	-4.1	.	.	.	.	.
COc1cc(S(=O)(=O)N2CCN(c3ccccc3)CC2)ccc1Cl	.	.	.	.	.	.
CCOC(=O)c1c(C=O)c(C)n(Cc2ccc(Cl)cc2)c1C	.	-3.2	.	.	.	.
Cc1ccc2c(C)nc(/N=C(\N)NC(=O)N3c4ccccc4Sc4ccccc43)nc2c1	/	/	/	11	/	/
CCOc1ccccc1C(=O)OCC(=O)Nc1ccc(OC(F)F)cc1	.	.	.	14	/	.
CCCCCCc1cc2cc(-c3nnc(-c4cc(OC)c(OC)c(OC)c4)o3)c(=O)oc2cc1O	.	/	/	.	.	/
CC(=O)Nc1nc2ccccc2n1CCOc1ccccc1	.	.	.	.	.	.
CCc1ccc(S(=O)(=O)NCCc2csc(-c3cccnc3)n2)s1	.	/	.	.	.	.
O=C(Nc1cc(Cl)ccc1Oc1ccccc1)c1ccc(F)cc1	/	/	.	.	/	.
CCn1c(CSc2nc3ccccc3[nH]2)n[nH]c1=S	.	.	.	.	.	.
COC(=O)Nc1ccc(S(=O)(=O)Nc2ccc(C)cc2)cc1	.	/	.	.	/	.
c1coc(CNc2c3c(nc4ccccc24)CCC3)c1	.	.	.	.	.	.
COc1ccccc1NC(=S)N(CCc1c(C)[nH]c2ccccc12)Cc1cccs1	.	/	.	.	.	.
N#Cc1nc(COc2ccc(Br)cc2)oc1N1CCCC1	.	.	.	7.3	.	.
CCN(CC)C(NC(=O)Cc1ccccc1)C(Cl)(Cl)Cl (stereo unspecified)	.	.	/	.	/	/
SMILES	Cav32 inh	PTK2B oligo ant	Mac1 fbg enh	MRP-1 activ	MRP reversal	Mac1 fbg inh
COc1cccc(C(c2nnnn2Cc2ccccc2)N2CCN(C(=O)c3ccco3)CC2)c1OC (stereo unspecified)	.	.	.	.	.	.
N#C/C(=C\c1cn(CCOc2ccccc2)c2ccccc12)C(=O)NCC1CCCO1 (stereo unspecified)	-4.38	.	.	.	/	.
O=C1c2ccccc2C(=O)N1CCCCN(C(=O)c1ccco1)c1ccc(Cl)cc1	-8.47	.	.	.	.	.
COc1ccccc1NC(=O)c1ccc(N)cc1	-4.2	.	.	.	.	.
Cc1ccc(CC2S/C(=C(/C#N)C(=O)NCc3ccco3)N(c3ccccc3)C2=O)cc1 (stereo unspecified)	.	.	.	6.6	.	.
O=[N+]([O-])c1cccc(N=NN(CCO)c2cccc([N+](=O)[O-])c2)c1	.	.	.	.	.	.
Cn1c(SCC(=O)C(C)(C)C)nnc1-c1ccncc1	.	.	.	.	.	.
c1ccc(Cn2c(CNc3nc4ccccc4n3CCN3CCCCC3)nc3ccccc32)cc1	-3.8	.	/	.	.	/
O=C(Nc1ccc(Oc2ccccc2)cc1)c1cnc2n(c1=O)CCS2	/	/	.	6.0	.	.
O=c1c2ccccc2nc(N2CCN(c3ccccc3)CC2)n1Cc1ccccc1	-5.38	/	.	.	.	.
c1ccc(OCCCCn2cnc3ccccc32)cc1	.	.	.	.	.	63
CCNC(=O)CN(c1ccc(OC)c(OC)c1)S(=O)(=O)c1ccccc1	.	.	.	.	.	.
N#CC1=C(N)NC(SCC(=O)O)=C(C#N)C12CCCC2	/	.	.	.	.	.
C=CCOc1ccccc1/C=N/O	.	.	.	.	.	.
Cc1cc(C)n(-c2nc(Nc3ccccc3C(F)(F)F)nc(-n3nc(C)cc3C)n2)n1	.	-3.51	/	.	.	/
CC(=O)Nc1ccc(OC(=O)c2cc([N+](=O)[O-])ccc2Cl)cc1	.	.	/	.	/	/
N#CC1=C(N)NC(SCc2ccc(F)cc2)=C(C#N)C12CCCCC2	/	.	.	.	.	77
CCCSc1nnc2n(Cc3ccccc3)c(=O)c3c4c(sc3n12)CCC4	/	/	.	/	.	.
Cc1ccc2[nH]cc(CCNC(=O)Nc3ccccc3)c2c1	-3.9	.	.	.	.	.
Cc1ccn(-c2ccc([N+](=O)[O-])cc2)n1	/	.	.	.	/	.
CC(C)CCNCC1OCc2ccccc2CO1	/	/	.	.	/	.
Cc1ccc(S(=O)(=O)N/N=C2/CC(c3ccccc3)Oc3ccccc32)cc1 (stereo unspecified)	.	.	/	.	.	/
CC(C)(C)c1ccc(S(=O)(=O)NCCc2ccncc2)cc1	.	.	.	.	.	.
CCN1C(=O)C(CC(=O)Nc2ccc(Br)cc2)N(CCCc2ccccc2)C1=S (stereo unspecified)	-4.47	.	/	.	/	/
CC(NC(=O)CCSc1nc(-c2ccc3c(c2)OCO3)cc(C(F)(F)F)n1)c1ccccc1 (stereo unspecified)	-5.24	.	/	.	.	/
CCCC(=O)C1=C(c2ccccc2)C(C#N)(C#N)C(C#N)=C1N	.	.	.	.	.	.
CN(Cc1ccccc1)C(NC(=O)c1ccccc1)C(Cl)(Cl)Cl (stereo unspecified)	-5.69	.	/	.	/	/
O=C(Cc1ccc(Nc2nc3ccc(Br)cc3[nH]2)cc1)NCCc1cccs1	-3.16	/	.	.	/	.
